# Results published in the supplement of paper PMC8728848.
# The sample as a whole holds a higher share of the strongest signals than the screen did.
# B1: CPA (Cicer arietinum) (protein)
# chain: MAFSYLNLVLVTLTTLFFLQTTKVKSQKSVSFHITNFTISRPSITLQGTAEFLPNVLLLNDIEHPVFVVGRALYSKPITLWNNKTGKVASFVTSFTFDVQDLKKTVPGHGLVFFLAPSGSEIPFSSDGGNLGVVDGKNAFNRFVGVEFDNFVNSWDPKYSHVGINVNSLISTKTVKWNRVSGELVKVSIVYDSVSTTLTVIVTYKNGQISILSQLVDLKAVLPDTVNIGFSASTTLVSPRQLHNIHSWSFTSTFET
# Key:
# Experiment in all cases: glycan array binding signal (z-score within array); higher = stronger binding
# Conditions in all cases: glycan notation: IUPAC condensed, linker removed
# Fuc(a1-2)Gal(b1-3)GalNAc = target: Fuc(a1-2)Gal(b1-3)GalNAc
# Method in brief: (§1)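 Glycan array binding is given as a within-array Z-score, which can be read as non-binding when negative. The arrays, 3228 of them, came from the Consortium for Functional Glycomics database and were retained only where the protein sequence was available. Z-scores were averaged across arrays of the same protein sequence at different concentrations or buffers and across linkers.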
# [1] = target: Fuc(a1-2)Gal(b1-3)GlcNAc(b1-2)Man(a1-3)[Fuc(a1-2)Gal(b1-3)GlcNAc(b1-2)Man(a1-6)]Man(b1-4)GlcNAc(b1-4)GlcNAc
# Method in brief: as §1
# [2] = target: Fuc(a1-2)Gal(b1-3)[Fuc(a1-4)]GlcNAc(b1-3)[Gal(b1-4)GlcNAc(b1-6)]Gal(b1-4)Glc
# Method in brief: as §1
# [3] = target: Fuc(a1-2)Gal(b1-4)GlcNAc(b1-2)Man(a1-3)[Fuc(a1-2)Gal(b1-4)GlcNAc(b1-2)Man(a1-6)]Man(b1-4)GlcNAc(b1-4)[Fuc(a1-6)]GlcNAc
# Method in brief: as §1
# [4] = target: Fuc(a1-2)Gal(b1-4)GlcNAc(b1-3)Gal(b1-4)GlcNAc(b1-2)Man(a1-3)[Fuc(a1-2)Gal(b1-4)GlcNAc(b1-3)Gal(b1-4)GlcNAc(b1-2)Man(a1-6)]Man(b1-4)GlcNAc(b1-4)GlcNAc
# Method in brief: as §1
# [5] = target: Fuc(a1-2)Gal(b1-4)[Fuc(a1-3)]GlcNAc(b1-3)Gal(b1-4)[Fuc(a1-3)]GlcNAc
# Method in brief: as §1
# [6] = target: Fuc(a1-2)[Gal(a1-3)]Gal(b1-3)GlcNAc(b1-2)Man(a1-3)[Fuc(a1-2)[Gal(a1-3)]Gal(b1-3)GlcNAc(b1-2)Man(a1-6)]Man(b1-4)GlcNAc(b1-4)[Fuc(a1-6)]GlcNAc
# Method in brief: as §1
# [7] = target: Fuc(a1-2)[Gal(a1-3)]Gal(b1-4)GlcNAc(b1-2)Man(a1-3)[Fuc(a1-2)[Gal(a1-3)]Gal(b1-4)GlcNAc(b1-2)Man(a1-6)]Man(b1-4)GlcNAc(b1-4)GlcNAc
# Method in brief: as §1
# [8] = target: Fuc(a1-2)[GalNAc(a1-3)]Gal(b1-3)GlcNAc(b1-3)GalNAc
# Method in brief: as §1
# [9] = target: Fuc(a1-2)[GalNAc(a1-3)]Gal(b1-4)GlcNAc(b1-2)Man(a1-3)[Fuc(a1-2)[GalNAc(a1-3)]Gal(b1-4)GlcNAc(b1-2)Man(a1-6)]Man(b1-4)GlcNAc(b1-4)[Fuc(a1-6)]GlcNAc
# Method in brief: as §1
# [10] = target: Fuc(a1-2)[GalNAc(a1-4)]Gal(b1-4)GlcNAc
# Method in brief: as §1
# Fuc(a1-3)GlcNAc = target: Fuc(a1-3)GlcNAc
# Method in brief: as §1
# Gal(a1-2)Gal = target: Gal(a1-2)Gal
# Method in brief: as §1
# Gal(a1-3)Gal(b1-3)GlcNAc = target: Gal(a1-3)Gal(b1-3)GlcNAc
# Method in brief: as §1
# [11] = target: Gal(a1-3)Gal(b1-3)GlcNAc(b1-2)Man
# Method in brief: as §1
# [12] = target: Gal(a1-3)Gal(b1-3)GlcNAc(b1-6)GalNAc
# Method in brief: as §1
# Gal(a1-3)Gal(b1-4)Glc = target: Gal(a1-3)Gal(b1-4)Glc
# Method in brief: as §1
# [13] = target: Gal(a1-3)Gal(b1-4)GlcNAc(b1-6)GalNAc
# Method in brief: as §1
# Gal(a1-3)GalNAc = target: Gal(a1-3)GalNAc
# Method in brief: as §1
# [14] = target: Gal(b1-3)GalNAc(a1-3)[Fuc(a1-2)]Gal(b1-4)Glc
# Method in brief: as §1
# [15] = target: Gal(b1-3)GlcNAc(b1-3)Gal(b1-4)GlcNAc(b1-3)Gal(b1-4)GlcNAc(b1-2)[Gal(b1-3)GlcNAc(b1-3)Gal(b1-4)GlcNAc(b1-3)Gal(b1-4)GlcNAc(b1-6)]Man(a1-6)[Gal(b1-3)GlcNAc(b1-3)Gal(b1-4)GlcNAc(b1-3)Gal(b1-4)GlcNAc(b1-2)Man(a1-3)]Man(b1-4)GlcNAc(b1-4)[Fuc(a1-6)]GlcNAc
# Method in brief: as §1
# [16] = target: Gal(b1-4)GalNAc(a1-3)[Fuc(a1-2)]Gal(b1-4)GlcNAc
# Method in brief: as §1
# [17] = target: Gal(b1-4)GlcNAc(b1-2)Man(a1-6)[Man(a1-3)]Man(b1-4)GlcNAc(b1-4)GlcNAc
# Method in brief: as §1
# [18] = target: Gal(b1-4)GlcNAc(b1-3)Gal(b1-4)GlcNAc(b1-3)Gal(b1-4)GlcNAc(b1-2)Man(a1-3)[Gal(b1-4)GlcNAc(b1-3)Gal(b1-4)GlcNAc(b1-3)Gal(b1-4)GlcNAc(b1-2)Man(a1-6)]Man(b1-4)GlcNAc(b1-4)GlcNAc
# Method in brief: as §1
# [19] = target: Gal(b1-4)GlcNAc(b1-3)Gal(b1-4)GlcNAc(b1-3)Gal(b1-4)GlcNAc(b1-3)Gal(b1-4)GlcNAc(b1-2)Man(a1-3)[Gal(b1-4)GlcNAc(b1-3)Gal(b1-4)GlcNAc(b1-3)Gal(b1-4)GlcNAc(b1-3)Gal(b1-4)GlcNAc(b1-2)Man(a1-6)]Man(b1-4)GlcNAc(b1-4)[Fuc(a1-6)]GlcNAc
# Method in brief: as §1
# [20] = target: Gal(b1-4)GlcNAc(b1-3)Gal(b1-4)GlcNAc(b1-3)Gal(b1-4)GlcNAc(b1-3)Gal(b1-4)GlcNAc(b1-3)Gal(b1-4)GlcNAc(b1-3)Gal(b1-4)GlcNAc(b1-2)Man(a1-3)[Gal(b1-4)GlcNAc(b1-3)Gal(b1-4)GlcNAc(b1-3)Gal(b1-4)GlcNAc(b1-3)Gal(b1-4)GlcNAc(b1-3)Gal(b1-4)GlcNAc(b1-3)Gal(b1-4)GlcNAc(b1-2)Man(a1-6)]Man(b1-4)GlcNAc(b1-4)GlcNAc
# Method in brief: as §1
# [21] = target: Gal(b1-4)GlcNAc(b1-3)Gal(b1-4)GlcNAc(b1-3)GalNAc
# Method in brief: as §1
# [22] = target: Gal(b1-4)GlcNAc(b1-3)GalNAc
# Method in brief: as §1
# [23] = target: Gal(b1-4)GlcNAc(b1-6)[Gal(b1-4)GlcNAc(b1-3)]GalNAc
# Method in brief: as §1
binder,measurement,setting,value
B1,glycan array binding signal (z-score),Fuc(a1-2)Gal(b1-3)GalNAc,-0.424
same,glycan array binding signal (z-score),[1],3.79
same,glycan array binding signal (z-score),[2],-0.072
same,glycan array binding signal (z-score),[3],0.297
same,glycan array binding signal (z-score),[4],0.012
same,glycan array binding signal (z-score),[5],-0.681
same,glycan array binding signal (z-score),[6],-0.184
same,glycan array binding signal (z-score),[7],0.562
same,glycan array binding signal (z-score),[8],3.66
same,glycan array binding signal (z-score),[9],0.023
same,glycan array binding signal (z-score),[10],1.3
same,glycan array binding signal (z-score),Fuc(a1-3)GlcNAc,-0.573
same,glycan array binding signal (z-score),Gal(a1-2)Gal,-0.045
same,glycan array binding signal (z-score),Gal(a1-3)Gal(b1-3)GlcNAc,0.134
same,glycan array binding signal (z-score),[11],-0.562
same,glycan array binding signal (z-score),[12],-0.42
same,glycan array binding signal (z-score),Gal(a1-3)Gal(b1-4)Glc,0.092
same,glycan array binding signal (z-score),[13],-0.23
same,glycan array binding signal (z-score),Gal(a1-3)GalNAc,-0.121
same,glycan array binding signal (z-score),[14],-0.568
same,glycan array binding signal (z-score),[15],3.59
same,glycan array binding signal (z-score),[16],-0.399
same,glycan array binding signal (z-score),[17],-0.041
same,glycan array binding signal (z-score),[18],4.32
same,glycan array binding signal (z-score),[19],0.005
same,glycan array binding signal (z-score),[20],3.7
same,glycan array binding signal (z-score),[21],3.36
same,glycan array binding signal (z-score),[22],-0.24
same,glycan array binding signal (z-score),[23],3.6
